# PubChem BioAssay (NCI)
# This is part of a sample that, as a whole, favours compounds with a hit. Of some 83,000 tested, about 20% had one in any assay.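 Cell lines were cultured in 96-well plates, exposed to a single compound concentration, and assessed for percent growth 48 hours later.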 A number with no mark means an inactive call. The source made the active and inactive calls. Rule for the calls: active = growth percent below 10; inactive = the rest.
# Legend:
# Experiment in all cases: NCI-60 one-dose screen, 48 h (100 = growth as untreated, 0 = no growth, -100 = all killed)
# Conditions in all cases: 10 µM unless noted
# [1] = system: DU-145 prostate
# [2] = system: K-562 leukemia
# [3] = system: MALME-3M melanoma
# [4] = system: MDA-MB-231 breast
# [5] = system: SF-268 CNS
# [6] = system: SF-295 CNS
# [7] = system: SF-539 CNS
# [8] = system: UACC-257 melanoma
# [9] = system: M14 melanoma
# [10] = system: HCT-15 colon
# [11] = system: HT29 colon
# [12] = system: SNB-75 CNS
# [13] = system: U251 CNS
# [14] = system: PC-3 prostate
# [15] = system: SK-MEL-5 melanoma
# [16] = system: UACC-62 melanoma
# [17] = system: LOX IMVI melanoma
# [18] = system: SK-MEL-28 melanoma
# [19] = system: SNB-19 CNS
Structure (SMILES),growth [1] [%],growth [2],growth [3],growth [4] [%],growth [5] [%],growth [6],growth [7],growth [8],growth [9],growth [10],growth [11],growth [12],growth [13] [%],growth [14],growth [15],growth [16],growth [17],growth [18] [%],growth [19] [%]
COc1ccc(C(=O)/C=C/c2cn(Cc3ccc(Cl)cc3)c3ccccc23)cc1,87.4,15.5%,59.9%,64.5,72.4,60.2%,55.8%,81.8%,-60.1% (active),39.7%,22.8%,76.9%,59.6,61.3%,89.1%,31.3%,49.2%,80.6,–
O=C(CN1CCOCC1)Nc1ccc2ncnc(Nc3ccc(OCc4cccc(F)c4)c(Cl)c3)c2c1,50.5,43.9%,83.7%,71,68.7,73.9%,75.3%,87.9%,68.5%,60%,61%,69.1%,77.1,51.9%,61.5%,84.8%,72.9%,77,–
COc1cc2ncnc(Nc3ccc(C(=O)/C=C/c4ccc(C(F)(F)F)cc4F)cc3)c2cc1OC,107,58.4%,106%,90.7,96.2,95.8%,93.7%,111%,97.9%,104%,98.8%,87.7%,85.4,–,104%,–,92%,109,98.2
COc1cccc2cc(-c3cc4ccccc4[nH]3)/c(=N/C(=S)Nc3ccc(C)cc3)oc12,66.4,80.4%,66.6%,39.4,72.3,79.5%,45.7%,103%,95%,72%,86.3%,-8.91% (active),–,55.6%,73.8%,65.7%,71.2%,78.4,52.8
COc1cc(-c2nc3sccn3c2-c2ccnc(NCCNS(=O)(=O)c3ccc(F)cc3)n2)ccc1F,19.6,5.81% (active),-34.2% (active),22.3,19,4.27% (active),31.2%,-12.7% (active),9.49% (active),13.2%,10.8%,52.7%,17.5,6.16% (active),-75.3% (active),-65.2% (active),4.75% (active),19.2,–
COc1cc(-c2nc3occn3c2-c2ccnc(NCCNS(=O)(=O)c3ccc(Cl)cc3)n2)ccc1F,89.8,58.9%,80.1%,78.3,68.4,88.6%,85.4%,90.2%,86%,74.7%,53.1%,69.1%,–,56.4%,66.1%,57.1%,81.9%,102,91.6
O=C(NCCc1ccccn1)OCc1nc2nc(Cl)nc(N3CCOCC3)c2[nH]1,12,0.32% (active),67.8%,28.5,24.3,91.4%,-13.4% (active),30.6%,4.12% (active),-27.2% (active),-28.9% (active),2.59% (active),–,22.7%,-10.8% (active),24.6%,-49.9% (active),41.9,37.2
CN1C2CCC1CN(c1cnc(C(=O)Nc3cc(F)cc4cccnc34)cn1)C2,74.6,15.7%,41%,31.4,85.6,97.6%,70.4%,42.7%,54.3%,24.2%,37.1%,92.5%,–,15.2%,79.5%,94.9%,33.2%,57.8,92.7
